Experimental data from PubChem BioAssay (NCATS).
Results filed as inconclusive are left out. Entries that show only a call come without a potency. The source made the active and inactive calls. The call rests on the fitted dose curve; in most records, active means well fitted inhibition curve with a large enough effect; inconclusive means small, poorly fitted or top-dose-only effect; inactive means flat fitted curve, though single readings scatter.

tested on: CP265; experiment: qHTS profiling for inhibitors of Plasmodium falciparum proliferation (AID 504749); further: nearly all actives have a fitted effect of over 60% in size; conditions: P. falciparum in erythrocytes, SYBR Green DNA, 72 h; series mostly up to 28.7 µM
Method in brief: (§1)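 Readout was DNA-dye fluorescence from lysed cultures, ex 485/em 535 nm. Parasitized red cells had grown 72 h with compound; data scaled between 0.29 uM artemisinin and DMSO wells and corrected using vehicle-only plates.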
Potency means the concentration at half of the fitted maximal effect.

| Compound | Potency |
| --- | --- |
| O=C(O)c1cc(O)c2c(c1)[C@H]([C@H]1c3cc(C(=O)O)cc(O)c3C(=O)c3c(O[C@@H]4OC(CO)C(O)C(O)C4O)cccc31)c1cccc(O[C@@H]3OC(CO)C(O)C(O)C3O)c1C2=O (some centres undefined) | inactive |
| CC(C)CN(C[C@@H](OP(=O)(O)O)[C@H](Cc1ccccc1)NC(=O)O[C@@H]1CCOC1)S(=O)(=O)c1ccc(N)cc1 | inactive |
| CCC(C)n1ncn(-c2ccc(N3CCN(c4ccc(OCC5COC(Cn6cncn6)(c6ccc(Cl)cc6Cl)O5)cc4)CC3)cc2)c1=O (centres undefined) | inactive |
| CC(C)CN(C[C@@H](O)[C@H](Cc1ccccc1)NC(=O)O[C@H]1CCOC1)S(=O)(=O)c1ccc(N)cc1 | inactive |

tested on: CP266; experiment: as above; conditions: P. falciparum in erythrocytes, SYBR Green DNA, 72 h; series mostly up to 28.7 µM
Method in brief: as §1

| Compound | Potency |
| --- | --- |
| CC(C)CN(C[C@@H](OP(=O)(O)O)[C@H](Cc1ccccc1)NC(=O)O[C@@H]1CCOC1)S(=O)(=O)c1ccc(N)cc1 | inactive |
| CCC(C)n1ncn(-c2ccc(N3CCN(c4ccc(OCC5COC(Cn6cncn6)(c6ccc(Cl)cc6Cl)O5)cc4)CC3)cc2)c1=O (centres undefined) | inactive |
| CC(C)CN(C[C@@H](O)[C@H](Cc1ccccc1)NC(=O)O[C@H]1CCOC1)S(=O)(=O)c1ccc(N)cc1 | inactive |

tested on: CP269; experiment: as above; conditions: P. falciparum in erythrocytes, SYBR Green DNA, 72 h; series mostly up to 28.7 µM
Method in brief: as §1

| Compound | Potency |
| --- | --- |
| CC(C)CN(C[C@@H](OP(=O)(O)O)[C@H](Cc1ccccc1)NC(=O)O[C@@H]1CCOC1)S(=O)(=O)c1ccc(N)cc1 | inactive |
| CCC(C)n1ncn(-c2ccc(N3CCN(c4ccc(OCC5COC(Cn6cncn6)(c6ccc(Cl)cc6Cl)O5)cc4)CC3)cc2)c1=O (centres undefined) | inactive |
| CC(C)CN(C[C@@H](O)[C@H](Cc1ccccc1)NC(=O)O[C@H]1CCOC1)S(=O)(=O)c1ccc(N)cc1 | inactive |

tested on: CP286; experiment: as above; conditions: P. falciparum in erythrocytes, SYBR Green DNA, 72 h; series mostly up to 28.7 µM
Method in brief: as §1

| Compound | Potency |
| --- | --- |
| O=C(O)c1cc(O)c2c(c1)[C@H]([C@H]1c3cc(C(=O)O)cc(O)c3C(=O)c3c(O[C@@H]4OC(CO)C(O)C(O)C4O)cccc31)c1cccc(O[C@@H]3OC(CO)C(O)C(O)C3O)c1C2=O (some centres undefined) | inactive |
| CC(C)CN(C[C@@H](OP(=O)(O)O)[C@H](Cc1ccccc1)NC(=O)O[C@@H]1CCOC1)S(=O)(=O)c1ccc(N)cc1 | inactive |
| CCC(C)n1ncn(-c2ccc(N3CCN(c4ccc(OCC5COC(Cn6cncn6)(c6ccc(Cl)cc6Cl)O5)cc4)CC3)cc2)c1=O (centres undefined) | 4.47 µM (active) |

tested on: CP297; experiment: as above; conditions: P. falciparum in erythrocytes, SYBR Green DNA, 72 h; series mostly up to 28.7 µM
Method in brief: as §1

| Compound | Potency |
| --- | --- |
| CC(C)CN(C[C@@H](OP(=O)(O)O)[C@H](Cc1ccccc1)NC(=O)O[C@@H]1CCOC1)S(=O)(=O)c1ccc(N)cc1 | inactive |
| CCC(C)n1ncn(-c2ccc(N3CCN(c4ccc(OCC5COC(Cn6cncn6)(c6ccc(Cl)cc6Cl)O5)cc4)CC3)cc2)c1=O (centres undefined) | inactive |
| CC(C)CN(C[C@@H](O)[C@H](Cc1ccccc1)NC(=O)O[C@H]1CCOC1)S(=O)(=O)c1ccc(N)cc1 | inactive |

tested on: CP315; experiment: as above; conditions: P. falciparum in erythrocytes, SYBR Green DNA, 72 h; series mostly up to 28.7 µM
Method in brief: as §1

| Compound | Potency |
| --- | --- |
| CC(C)CN(C[C@@H](OP(=O)(O)O)[C@H](Cc1ccccc1)NC(=O)O[C@@H]1CCOC1)S(=O)(=O)c1ccc(N)cc1 | inactive |
| CCC(C)n1ncn(-c2ccc(N3CCN(c4ccc(OCC5COC(Cn6cncn6)(c6ccc(Cl)cc6Cl)O5)cc4)CC3)cc2)c1=O (centres undefined) | inactive |
| CC(C)CN(C[C@@H](O)[C@H](Cc1ccccc1)NC(=O)O[C@H]1CCOC1)S(=O)(=O)c1ccc(N)cc1 | inactive |

tested on: CP329; experiment: as above; conditions: P. falciparum in erythrocytes, SYBR Green DNA, 72 h; series mostly up to 28.7 µM
Method in brief: as §1

| Compound | Potency |
| --- | --- |
| CC(C)CN(C[C@@H](OP(=O)(O)O)[C@H](Cc1ccccc1)NC(=O)O[C@@H]1CCOC1)S(=O)(=O)c1ccc(N)cc1 | inactive |
| CCC(C)n1ncn(-c2ccc(N3CCN(c4ccc(OCC5COC(Cn6cncn6)(c6ccc(Cl)cc6Cl)O5)cc4)CC3)cc2)c1=O (centres undefined) | inactive |
| CC(C)CN(C[C@@H](O)[C@H](Cc1ccccc1)NC(=O)O[C@H]1CCOC1)S(=O)(=O)c1ccc(N)cc1 | inactive |

tested on: CP335; experiment: as above; conditions: P. falciparum in erythrocytes, SYBR Green DNA, 72 h; series mostly up to 28.7 µM
Method in brief: as §1

| Compound | Potency |
| --- | --- |
| O=C(O)c1cc(O)c2c(c1)[C@H]([C@H]1c3cc(C(=O)O)cc(O)c3C(=O)c3c(O[C@@H]4OC(CO)C(O)C(O)C4O)cccc31)c1cccc(O[C@@H]3OC(CO)C(O)C(O)C3O)c1C2=O (some centres undefined) | inactive |
| CC(C)CN(C[C@@H](OP(=O)(O)O)[C@H](Cc1ccccc1)NC(=O)O[C@@H]1CCOC1)S(=O)(=O)c1ccc(N)cc1 | inactive |
| CCC(C)n1ncn(-c2ccc(N3CCN(c4ccc(OCC5COC(Cn6cncn6)(c6ccc(Cl)cc6Cl)O5)cc4)CC3)cc2)c1=O (centres undefined) | 4.26 µM (active) |

tested on: DFO2036; experiment: as above; conditions: P. falciparum in erythrocytes, SYBR Green DNA, 72 h; series mostly up to 28.7 µM
Method in brief: as §1

| Compound | Potency |
| --- | --- |
| O=C(O)c1cc(O)c2c(c1)[C@H]([C@H]1c3cc(C(=O)O)cc(O)c3C(=O)c3c(O[C@@H]4OC(CO)C(O)C(O)C4O)cccc31)c1cccc(O[C@@H]3OC(CO)C(O)C(O)C3O)c1C2=O (some centres undefined) | inactive |
| CC(C)CN(C[C@@H](OP(=O)(O)O)[C@H](Cc1ccccc1)NC(=O)O[C@@H]1CCOC1)S(=O)(=O)c1ccc(N)cc1 | inactive |
| CCC(C)n1ncn(-c2ccc(N3CCN(c4ccc(OCC5COC(Cn6cncn6)(c6ccc(Cl)cc6Cl)O5)cc4)CC3)cc2)c1=O (centres undefined) | inactive |
| CC(C)CN(C[C@@H](O)[C@H](Cc1ccccc1)NC(=O)O[C@H]1CCOC1)S(=O)(=O)c1ccc(N)cc1 | inactive |
